About 83,000 compounds went through this panel and 20% of them were active in at least one assay; those are over-represented in the sample as a whole.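 Single-dose data. Exposure time 48 hours. Values below 10 considered active.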 Unmarked numbers belong to inactive results. Activity calls are given as the source filed them.
Columns and labels:
Test in all cases: NCI-60 one-dose screen, 48 h (100 = growth as untreated, 0 = no growth, -100 = all killed)
Details in all cases: 10 µM unless noted
DU-145 prostate = test system: DU-145 prostate
K-562 leukemia = test system: K-562 leukemia
MALME-3M melanoma = test system: MALME-3M melanoma
MDA-MB-231 breast = test system: MDA-MB-231 breast
RXF 393 renal = test system: RXF 393 renal
SF-268 CNS = test system: SF-268 CNS
SF-295 CNS = test system: SF-295 CNS
SF-539 CNS = test system: SF-539 CNS
UACC-257 melanoma = test system: UACC-257 melanoma
M14 melanoma = test system: M14 melanoma
HCT-15 colon = test system: HCT-15 colon
HT29 colon = test system: HT29 colon
SNB-75 CNS = test system: SNB-75 CNS
SNB-19 CNS = test system: SNB-19 CNS
U251 CNS = test system: U251 CNS
SK-MEL-5 melanoma = test system: SK-MEL-5 melanoma
UACC-62 melanoma = test system: UACC-62 melanoma
LOX IMVI melanoma = test system: LOX IMVI melanoma
SK-MEL-28 melanoma = test system: SK-MEL-28 melanoma
PC-3 prostate = test system: PC-3 prostate

SMILES | growth (DU-145 prostate) | growth (K-562 leukemia) | growth (MALME-3M melanoma) | growth (MDA-MB-231 breast) | growth (RXF 393 renal) | growth (SF-268 CNS) | growth (SF-295 CNS) | growth (SF-539 CNS) | growth (UACC-257 melanoma) | growth (M14 melanoma) | growth (HCT-15 colon) | growth (HT29 colon) | growth (SNB-75 CNS) | growth (SNB-19 CNS) | growth (U251 CNS) | growth (SK-MEL-5 melanoma) | growth (UACC-62 melanoma) | growth (LOX IMVI melanoma) | growth (SK-MEL-28 melanoma) | growth (PC-3 prostate)
C/C(CC1(O)C(=O)Nc2ccccc21)=N\O (centres undefined) | 109% | 99.6% | 96.2% | 94.8% | 103% | 98.3% | 98.6% | 94.7% | 105% | 97.9% | 95.4% | 104% | 92.4% | 103% | 98.8% | 99.9% | 99.7% | 90.4% | 108% | –
CCOc1cccc(/C(N)=N/C(N)=N/c2nc3ccccc3s2)c1 | 83.4% | 77.3% | 115% | 74.3% | 110% | 86.5% | 37.7% | 104% | 113% | 93.2% | 49.9% | 106% | 87.9% | 87.8% | – | 92.2% | 81.4% | 13.2% | 105% | 46.4%
N/C(=N\C(N)=N\c1nc2ccccc2s1)c1ccc(Cl)cc1 | 85.4% | 86.9% | 90.3% | 79.5% | 92.6% | 93% | 44.5% | 95.4% | 105% | 87.6% | 37.1% | 98.4% | 99.1% | 84% | – | 99.7% | 81.9% | 20.8% | 95.5% | 43.9%
CN1CCN(c2ccc(Nc3nc(NCCNC(=O)c4ccccc4)c4sccc4n3)cc2)CC1 | 79.4% | 8.82% (active) | 30.6% | 54.3% | 33.8% | 64.6% | 76.9% | -75.4% (active) | 33.3% | 27.8% | 20.7% | 4.23% (active) | 81% | 88.4% | – | 21.3% | 53% | 5.15% (active) | 59.5% | 61.8%
CCCCCN1C(=O)/C(=c2\sc3n(c2=O)C2C(NN=3)N(CC)C(=O)N2CC)c2cccc(C)c21 (centres undefined) | 76.6% | 16.2% | 51.6% | 62.4% | 15.1% | 56.9% | 45% | 23.8% | 79.8% | 51.4% | 19.9% | 37.9% | 20.5% | 53.1% | – | 45.5% | 35.4% | 37.9% | 62.4% | 40%
O=C(CSc1nc2ccccc2c(=O)n1-c1ccc(Cl)cc1)N/N=C/c1ccc(Oc2ccc(Cl)cc2)cc1 | 13.1% | 23% | -39.4% (active) | 30.4% | -43.8% (active) | 55.8% | 64.7% | 69.7% | 59% | -39.4% (active) | 10.4% | 1.76% (active) | 57.9% | 28.5% | -20.5% (active) | 10.9% | 0.427% (active) | -56.3% (active) | 3.17% (active) | –
Clc1ccc2[nH]cc(-c3nn4cc(-c5cccnc5)nc4s3)c2c1 | 107% | 94.7% | 90.6% | 71.7% | 113% | 107% | 96.7% | 95.6% | 109% | 99.2% | 95.1% | 98.7% | 90.5% | 100% | – | 96.2% | 90.1% | 123% | 101% | 88.6%
NCCNC(=O)c1cccc(COc2ccccc2NC(=O)c2cc(Cl)c(Cl)[nH]2)c1 | 92.6% | 5.92% (active) | 100% | 106% | 93.5% | 90.2% | 105% | 97.6% | 98.9% | 101% | 94.3% | 109% | 72.5% | 96.9% | 88.7% | 99.4% | 87.3% | 81.5% | 94.8% | –
FC(F)(F)c1cc(Br)cc(-c2cc(-c3ccc4c(c3)OCCO4)[nH]n2)c1 | 23.8% | 14.6% | 48.4% | 1.68% (active) | 31.6% | 41.7% | 12.3% | -5.31% (active) | 80.4% | 20.1% | 15.7% | 6.74% (active) | 5.38% (active) | 34.3% | – | 17.9% | 40.2% | 19% | 68.3% | 37%
C/C(=N\NC(N)=S)c1nnn(-c2ccc([N+](=O)[O-])cc2)c1C | 104% | 119% | 92.8% | 96.2% | 66.2% | 97% | 98.8% | 97.5% | 98.4% | 99.5% | 86.9% | 104% | 87.3% | 95.6% | 98.1% | 100% | 98.4% | 94.9% | 104% | –
COc1ccc(/C=N/NC(=O)CSc2nc(-c3cnccn3)cc(-c3cccs3)c2C#N)cc1 | 61.7% | 79.5% | 91.9% | 70.5% | 39.7% | 83.5% | 80.3% | 39.1% | 95.9% | 77.4% | 87.3% | 8.86% (active) | 77.3% | 57.8% | – | 72.5% | 59.4% | 45.7% | 77% | 72.9%
NS(=O)(=O)c1ccc(Nc2nc(N/N=C/c3ccc4c(c3)OCO4)nc(Nc3ccccc3)n2)cc1 | 41% | 33.2% | 58.6% | 59.6% | 22.4% | 42.6% | 64.5% | 16.7% | 84.6% | 38.7% | 82.7% | 40.2% | 53.6% | 55.8% | – | 54.3% | 78.4% | 26.7% | 67.5% | 59.1%
COc1ccc(CC(C)=C(c2ccc(OCCN3CCCC3)cc2)c2ccc(OCCN3CCCC3)cc2)cc1 | -88.6% (active) | 1.41% (active) | -82.9% (active) | -83.9% (active) | -95.3% (active) | -64.4% (active) | -87.7% (active) | -90.1% (active) | -86.6% (active) | -87.5% (active) | -85.2% (active) | -77.6% (active) | -76.7% (active) | -81% (active) | -70.1% (active) | -96.1% (active) | -88.8% (active) | -86.6% (active) | -92.2% (active) | –
CN1CCN(CC#CCn2c3c(c4ccccc42)C[C@]2(C)[C@H]4CC=C5[C@@H]6CC(C)(C)CC[C@]6(C(=O)N6CCOCC6)CC[C@@]5(C)[C@]4(C)CC[C@H]2C3(C)C)CC1 | 64.8% | -23% (active) | 83.3% | 43.1% | 68.4% | 83.5% | 99.3% | 73.9% | 102% | 87.7% | 28.4% | 12.3% | 88.9% | 83% | – | 95.7% | 103% | -46.1% (active) | 92.1% | 56.7%
CC(=O)OCCCCN1C=C/C(=C\C(=O)n2ccc3ccccc32)c2ccccc21 | 109% | 90.6% | 106% | 86.6% | 115% | 103% | 103% | 100% | 112% | 101% | 101% | 113% | 100% | 103% | – | 100% | 89.4% | 99.9% | 111% | 101%
Cc1ccc(/C=N/Nc2nc(Nc3ccccc3)nc(Nc3ccc(S(N)(=O)=O)cc3)n2)cc1 | 65.1% | 56.8% | 91.8% | 73.4% | -2.59% (active) | 87.1% | 57.7% | 44.7% | 101% | 72.8% | 53.5% | 54.8% | 67.7% | 77.6% | – | 76% | 91.3% | 54.9% | 75.7% | 66.8%

Reference: PubChem BioAssay (NCI)
